In PubChem BioAssay (EPA / NIEHS):
Where “and” joins values, the source holds several entries; their conditions need not be identical. Identical values can stand only once. Records with an inconclusive call do not appear. Calls of active or inactive are those of the source. The calls were made as follows, unless noted: active = hit-call score of the fitted dose curve at least 0.9, where 1 is the maximum; inconclusive = response in the unintended direction; inactive = score below 0.9.

Legend:
[1] = molecular target: chicken Estrogen Receptor (ERa), ESR1 (gene 396099) (UniProt P06212); assay: ATG_chERa_XSP2: Attagene TRANS-FACTORIAL Multi-Species (XSP2) HepG2 Assay for chicken Estrogen Receptor (ERa) (AID 2283817);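 also: actives raise reporter signal above DMSO so AC50 reflects ER activation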
Outline: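 Readout: fluorescent reporter-transcript fragments resolved by capillary electrophoresis after RT-PCR and HpaI cut. Chicken ERa-Gal4 fusion in transiently transfected HepG2, dosed for 24 h; activity taken as increase over DMSO baseline.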

[2] = tested on: zebrafish Estrogen Receptor (ER2a), gene 317734; assay: ATG_zfER2a_XSP2: Attagene TRANS-FACTORIAL Multi-Species (XSP2) HepG2 Assay for zebrafish Estrogen Receptor (ER2a) (AID 2283818);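 also: hits raise reporter mRNA so AC50 reflects activation of zebrafish ER2a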
Outline: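 Multiplexed trans-reporter readout: RT-PCR then capillary electrophoresis of reporter transcripts after 24 h compound treatment. Human HepG2 carries transfected zebrafish ER2a-Gal4 chimera; 3 nM 6-alpha-fluorotestosterone plus 1.5 nM norgestrel present. Induction scored against DMSO.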

[3] = tested on: zebrafish Estrogen Receptor (ER2b), gene 317733; assay: ATG_zfER2b_XSP2: Attagene TRANS-FACTORIAL Multi-Species (XSP2) HepG2 Assay for zebrafish Estrogen Receptor (ER2b) (AID 2283823);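 also: fitted upward as reporter gain over DMSO so potency reflects activation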
Outline: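 Read-out: fluorescent reporter mRNA, measured by RT-PCR then capillary electrophoresis after HpaI digestion. HepG2 cells carried transiently transfected multi-reporter TRANS constructs (NR-Gal4 chimeras); 24 h chemical exposure; activity scored upward versus DMSO control.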

[4] = tested on: zebrafish Androgen Receptor (AR), gene 100005148; assay: ATG_zfAR_XSP2: Attagene TRANS-FACTORIAL Multi-Species (XSP2) HepG2 Assay for zebrafish Androgen Receptor (AR) (AID 2283825);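 also: hits raise reporter mRNA above DMSO so AC50 reflects agonist-type gain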
Outline: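 After 24 h compound exposure in medium with 3 nM 6-alpha-fluorotestosterone plus 1.5 nM norgestrel, HepG2 cells carrying zebrafish AR–GAL4 reporter constructs were assessed for reporter mRNA gain by RT-PCR and capillary electrophoresis.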

[5] = molecular target: Estrogen receptor (Homo sapiens) (UniProt P03372); assay: ATG_hERa_XSP2: Attagene TRANS-FACTORIAL Multi-Species (XSP2) HepG2 Assay for human Estrogen Receptor (ERa) (AID 2283827)
Outline: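 Trans-activation of exogenous human ERa-Gal4 chimera read in HepG2 as reporter transcript after 24 h exposure; medium included 3 nM 6-alpha-fluorotestosterone and 1.5 nM norgestrel. Quantified by RT-PCR with capillary electrophoresis, positive-direction fitting against DMSO.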

[6] = tested on: frog Estrogen Receptor (ER2), gene 100174814; assay: ATG_frER2_XSP2: Attagene TRANS-FACTORIAL Multi-Species (XSP2) HepG2 Assay for frog Estrogen Receptor (ER2) (AID 2283828)
Outline: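 Cells were transfected with reporter constructs under GAL4-UAS control, dosed with chemicals for 24 h, then lysed for RNA; the frog ER2-driven reporter mRNA was quantified by capillary electrophoresis of labeled PCR fragments, with activity fitted upward from DMSO.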

[7] = molecular target: Peroxisome proliferator-activated receptor gamma (Homo sapiens) (UniProt P37231); assay: ATG_hPPARg_XSP2: Attagene TRANS-FACTORIAL Multi-Species (XSP2) HepG2 Assay for human Peroxisome Proliferator-activated Receptor gamma (PPARg) (AID 2283829);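 also: actives raise reporter mRNA above DMSO so AC50 reflects PPARg activation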
Outline: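 HepG2 cells transiently transfected with multiplexed GAL4-UAS reporter units for chimeric NR-Gal4 receptors, dosed 24 h. Reporter mRNA quantified by RT-PCR, 6-FAM labeling, HpaI digestion and capillary electrophoresis; gain-of-signal fitted against DMSO baseline.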

[8] = molecular target: mouse Peroxisome Proliferator-activated Receptor gamma (PPARg), Pparg (gene 19016) (UniProt P37238); assay: ATG_mPPARg_XSP2: Attagene TRANS-FACTORIAL Multi-Species (XSP2) HepG2 Assay for mouse Peroxisome Proliferator-activated Receptor gamma (PPARg) (AID 2283830);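 also: hits are gains in reporter mRNA above DMSO so AC50 marks activation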
Outline: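 Multiplexed TRANS reporter readout: after 24 h chemical exposure of transfected HepG2 cells (with 3 nM 6-alpha-fluorotestosterone, 1.5 nM norgestrel present), RNA reverse-transcribed, amplified, 6-FAM-labelled and resolved by capillary electrophoresis; mouse PPARg-Gal4 induction scored against DMSO.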

[9] = molecular target: zebrafish Thyroid Hormone Receptor alpha (TRa), thraa (gene 30670) (UniProt Q98867); assay: ATG_zfTRa_XSP2: Attagene TRANS-FACTORIAL Multi-Species (XSP1) HepG2 Assay for zebrafish Thyroid Hormone Receptor alpha (TRa) (AID 2283832);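 also: actives raise zebrafish TRa-Gal4 reporter transcript above DMSO baseline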
Outline: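 Readout is reporter mRNA induction, quantified by RT-PCR and capillary electrophoresis with fluorescent labelling, after 24 h compound exposure of transiently transfected HepG2 cells carrying NR-Gal4 chimera reporters. Activity fitted upward relative to DMSO.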

[10] = tested on: zebrafish Peroxisome Proliferator-activated Receptor gamma (PPARg), gene 557037; assay: ATG_zfPPARg_XSP2: Attagene TRANS-FACTORIAL Multi-Species (XSP2) HepG2 Assay for zebrafish Peroxisome Proliferator-activated Receptor gamma (PPARg) (AID 2283833);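 also: actives increase reporter signal over DMSO so AC50 reflects activation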
Outline: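 HepG2 cells transiently transfected with GAL4-UAS reporter units expressing a zebrafish PPARg–GAL4 chimera; compound exposure 24 h. Reporter mRNA quantified by RT-PCR with fluorescent labelling and capillary electrophoresis; gain of signal fitted relative to DMSO baseline.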

[11] = tested on: turtle Thyroid Hormone Receptor, alpha (TRa), gene 101949057; assay: ATG_trTRa_XSP2: Attagene TRANS-FACTORIAL Multi-Species (XSP1) HepG2 Assay for turtle Thyroid Hormone Receptor, alpha (TRa) (AID 2283834);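 also: hits raise reporter mRNA over the DMSO baseline so AC50 marks activators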
Outline: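 HepG2 cells transiently transfected with multiplexed GAL4-UAS reporter units expressing chimeric NR-Gal4 proteins were dosed for 24 hours. Reporter mRNA was quantified by RT-PCR with 6-FAM labelling and capillary electrophoresis, gain of signal scored against DMSO.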

[12] = ATG_M_61_XSP2: Attagene TRANS-FACTORIAL Multi-Species (XSP2) HepG2 Assay for M61 Transcription Factor (Internal Marker) (AID 2283835; active = hit-call score of the fitted dose curve at least 0.9, where 1 is the maximum; inactive = score below 0.9;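 also: active means a rise in signal above the DMSO baseline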)
Outline: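 Transient MRTU transfection of human HepG2; 24 h chemical dosing with 3 nM 6-alpha-fluorotestosterone + 1.5 nM norgestrel added for AR stimulation. RNA isolated, RT, PCR, FAM-labelled, HpaI cut, CE read. Positive direction vs DMSO.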

[13] = molecular target: zebrafish Thyroid Hormone Receptor beta (TRb), thrb (gene 30607) (UniProt Q9PVE4); assay: ATG_zfTRb_XSP2: Attagene TRANS-FACTORIAL Multi-Species (XSP1) HepG2 Assay for zebrafish Thyroid Hormone Receptor beta (TRb) (AID 2283836)
Outline: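 Reporter transcripts were measured by RT-PCR with fluorescent primer extension and capillary electrophoresis, 24 h after chemical dosing of transiently transfected HepG2 cells. Activity was scored as upward signal versus DMSO baseline.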

[14] = molecular target: human Thyroid hormone Receptor beta (TRb), THRB (gene 7068) (UniProt P10828); assay: ATG_hTRb_XSP2: Attagene TRANS-FACTORIAL Multi-Species (XSP2) HepG2 Assay for human Thyroid hormone Receptor beta (TRb) (AID 2283840);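 also: actives raise reporter mRNA so potency reflects agonist-like gain of signal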
Outline: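 HepG2 cells were transiently transfected with GAL4-UAS multiplexed reporter units expressing chimeric NR-Gal4 proteins, dosed 24 h; reporter mRNA was quantified by RT-PCR, fluorescent labeling, HpaI digestion and capillary electrophoresis, fitted for gain of signal versus DMSO.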

[15] = ATG_M_19_XSP2: Attagene TRANS-FACTORIAL Multi-Species (XSP2) HepG2 Assay for M32 Transcription Factor (Internal Marker) (AID 2283822)
Outline: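 Internal background marker in a multi-species nuclear receptor TRANS panel: transfected HepG2 cells exposed 24 h, with 3 nM 6-alpha-fluorotestosterone and 1.5 nM norgestrel present. Readout is RT-PCR of reporter transcripts resolved by capillary electrophoresis, gain-of-signal versus DMSO.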

[16] = ATG_XTT_Cytotoxicity_XSP2: Cytotoxicity Assessment in the Attagene TRANS-FACTORIAL Multi-Species (XSP2) HepG2 Assay (AID 2283837)
Outline: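 XTT-based cell number read-out in human HepG2 liver cells carrying transfected reporter units, measured 24 h after chemical dosing. Activity is signal loss versus DMSO baseline.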

[17] = molecular target: human Thyroid hormone Receptor alpha (TRa), THRA (gene 7067) (UniProt P10827); assay: ATG_hTRa_XSP2: Attagene TRANS-FACTORIAL Multi-Species (XSP2) HepG2 Assay for human Thyroid hormone Receptor alpha (TRa) (AID 2283838)
Outline: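 Gain-of-signal in reporter mRNA, relative to DMSO, after 24 h dosing of transfected HepG2; quantitation by RT-PCR fragment analysis on capillary electrophoresis.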

[18] = molecular target: frog Thyroid hormone Receptor alpha (TRa), thra-a (gene 397942) (UniProt P15204); assay: ATG_frTRa_XSP2: Attagene TRANS-FACTORIAL Multi-Species (XSP2) HepG2 Assay for frog Thyroid hormone Receptor alpha (TRa) (AID 2283839)
Outline: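 HepG2 cells transiently transfected with multiplexed GAL4-UAS reporter units expressing chimeric frog TRα-Gal4; reporter mRNA read 24 h after dosing by RT-PCR, FAM-labelled primer extension, HpaI digest and capillary electrophoresis. Gain of signal fitted versus DMSO.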

[19] = tested on: chicken Androgen Receptor (AR), gene 422165; assay: ATG_chAR_XSP2: Attagene TRANS-FACTORIAL Multi-Species (XSP2) HepG2 Assay for chicken Androgen Receptor (AR) (AID 2283819);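 also: hits raise reporter mRNA above DMSO so potency is for activation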
Outline: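 Readout is reporter mRNA induction via RT-PCR/capillary electrophoresis after 24 h chemical exposure, positive direction relative to DMSO. Transiently transfected HepG2 express chimeric chicken AR–GAL4; AR stimulated by 3 nM 6-alpha-fluorotestosterone and 1.5 nM norgestrel.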

[20] = tested on: frog Androgen Receptor (AR), gene 399456; assay: ATG_frAR_XSP2: Attagene TRANS-FACTORIAL Multi-Species (XSP2) HepG2 Assay for frog Androgen Receptor (AR) (AID 2283824);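 also: reporter mRNA from GAL4-UAS units driven by Xenopus AR-Gal4 chimera; actives raise reporter signal above DMSO so AC50 reflects agonist-like induction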
Outline: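 Reporter transcript induction, read by RT-PCR with fluorescent capillary electrophoresis, in human liver HepG2 cells carrying an exogenous Xenopus AR-Gal4 fusion and GAL4-driven reporters; chemical exposure 24 hours, activity scored upward against DMSO controls.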

mouse Peroxisome Proliferator-activated Receptor gamma (PPARg), Pparg (gene 19016), sequence (P37238 whole entry, looked up, the tested form may be a part): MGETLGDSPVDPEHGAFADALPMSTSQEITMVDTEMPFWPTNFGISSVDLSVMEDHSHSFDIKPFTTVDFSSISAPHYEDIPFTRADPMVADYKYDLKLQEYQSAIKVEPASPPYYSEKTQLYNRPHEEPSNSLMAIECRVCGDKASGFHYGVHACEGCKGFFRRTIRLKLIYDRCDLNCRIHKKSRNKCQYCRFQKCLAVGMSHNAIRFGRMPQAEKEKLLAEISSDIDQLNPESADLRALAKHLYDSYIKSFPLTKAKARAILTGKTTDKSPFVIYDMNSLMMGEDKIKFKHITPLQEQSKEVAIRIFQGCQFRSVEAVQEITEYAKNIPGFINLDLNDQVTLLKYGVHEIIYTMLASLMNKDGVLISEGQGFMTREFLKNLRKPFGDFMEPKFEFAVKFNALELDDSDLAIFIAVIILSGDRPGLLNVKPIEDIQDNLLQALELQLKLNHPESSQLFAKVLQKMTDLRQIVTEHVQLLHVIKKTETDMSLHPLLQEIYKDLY
Estrogen receptor (Homo sapiens), sequence (P03372 whole entry, looked up, the tested form may be a part): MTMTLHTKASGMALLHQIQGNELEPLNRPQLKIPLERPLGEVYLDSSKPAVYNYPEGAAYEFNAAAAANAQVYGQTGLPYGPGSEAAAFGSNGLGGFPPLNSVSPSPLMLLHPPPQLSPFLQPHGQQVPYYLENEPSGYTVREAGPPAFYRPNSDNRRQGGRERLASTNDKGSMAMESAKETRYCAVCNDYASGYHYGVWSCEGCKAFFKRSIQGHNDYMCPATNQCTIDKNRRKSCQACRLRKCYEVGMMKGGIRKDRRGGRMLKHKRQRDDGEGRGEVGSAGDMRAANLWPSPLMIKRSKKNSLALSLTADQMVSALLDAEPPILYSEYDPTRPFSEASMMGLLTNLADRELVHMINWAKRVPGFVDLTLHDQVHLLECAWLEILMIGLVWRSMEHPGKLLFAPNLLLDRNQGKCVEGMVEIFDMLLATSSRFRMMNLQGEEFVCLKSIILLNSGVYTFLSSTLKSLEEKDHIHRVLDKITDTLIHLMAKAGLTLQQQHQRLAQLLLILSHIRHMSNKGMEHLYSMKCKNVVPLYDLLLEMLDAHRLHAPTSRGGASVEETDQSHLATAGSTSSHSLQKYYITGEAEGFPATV
zebrafish Thyroid Hormone Receptor beta (TRb), thrb (gene 30607), sequence (Q9PVE4 whole entry, looked up): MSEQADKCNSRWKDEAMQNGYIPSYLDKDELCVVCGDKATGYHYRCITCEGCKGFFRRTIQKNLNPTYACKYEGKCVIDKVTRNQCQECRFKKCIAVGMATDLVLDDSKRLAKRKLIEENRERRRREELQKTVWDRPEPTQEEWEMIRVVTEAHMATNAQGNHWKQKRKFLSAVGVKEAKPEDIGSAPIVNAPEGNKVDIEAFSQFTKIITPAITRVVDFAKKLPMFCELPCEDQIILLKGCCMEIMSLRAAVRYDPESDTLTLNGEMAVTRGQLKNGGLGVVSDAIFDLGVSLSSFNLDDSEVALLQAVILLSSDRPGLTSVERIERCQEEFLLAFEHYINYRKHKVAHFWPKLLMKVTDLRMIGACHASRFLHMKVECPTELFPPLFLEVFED
zebrafish Thyroid Hormone Receptor alpha (TRa), thraa (gene 30670), sequence (Q98867 whole entry, looked up, the tested form may be a part): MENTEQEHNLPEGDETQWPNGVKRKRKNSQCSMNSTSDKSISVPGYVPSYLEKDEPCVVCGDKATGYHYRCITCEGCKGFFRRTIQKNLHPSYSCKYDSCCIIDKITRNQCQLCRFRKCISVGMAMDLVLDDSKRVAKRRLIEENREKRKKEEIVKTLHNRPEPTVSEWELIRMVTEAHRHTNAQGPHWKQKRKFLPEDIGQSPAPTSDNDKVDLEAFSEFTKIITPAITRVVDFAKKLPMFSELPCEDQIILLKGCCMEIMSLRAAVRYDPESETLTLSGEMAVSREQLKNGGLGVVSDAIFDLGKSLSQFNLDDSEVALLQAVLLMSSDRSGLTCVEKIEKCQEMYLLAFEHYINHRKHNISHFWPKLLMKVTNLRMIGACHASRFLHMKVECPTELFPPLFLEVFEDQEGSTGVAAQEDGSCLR
frog Thyroid hormone Receptor alpha (TRa), thra-a (gene 397942), sequence (P15204 whole entry, looked up, the tested form may be a part): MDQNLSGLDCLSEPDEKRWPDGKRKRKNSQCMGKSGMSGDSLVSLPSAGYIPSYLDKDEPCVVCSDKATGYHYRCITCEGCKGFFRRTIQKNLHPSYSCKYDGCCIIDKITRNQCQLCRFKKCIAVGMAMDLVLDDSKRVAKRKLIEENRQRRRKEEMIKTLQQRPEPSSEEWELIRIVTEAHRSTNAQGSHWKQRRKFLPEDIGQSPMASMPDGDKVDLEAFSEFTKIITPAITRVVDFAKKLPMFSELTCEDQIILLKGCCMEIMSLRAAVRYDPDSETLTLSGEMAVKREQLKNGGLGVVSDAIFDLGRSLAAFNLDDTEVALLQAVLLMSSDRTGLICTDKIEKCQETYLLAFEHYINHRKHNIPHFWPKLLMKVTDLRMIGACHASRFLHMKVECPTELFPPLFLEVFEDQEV
human Thyroid hormone Receptor beta (TRb), THRB (gene 7068), sequence (P10828 whole entry, looked up, the tested form may be a part): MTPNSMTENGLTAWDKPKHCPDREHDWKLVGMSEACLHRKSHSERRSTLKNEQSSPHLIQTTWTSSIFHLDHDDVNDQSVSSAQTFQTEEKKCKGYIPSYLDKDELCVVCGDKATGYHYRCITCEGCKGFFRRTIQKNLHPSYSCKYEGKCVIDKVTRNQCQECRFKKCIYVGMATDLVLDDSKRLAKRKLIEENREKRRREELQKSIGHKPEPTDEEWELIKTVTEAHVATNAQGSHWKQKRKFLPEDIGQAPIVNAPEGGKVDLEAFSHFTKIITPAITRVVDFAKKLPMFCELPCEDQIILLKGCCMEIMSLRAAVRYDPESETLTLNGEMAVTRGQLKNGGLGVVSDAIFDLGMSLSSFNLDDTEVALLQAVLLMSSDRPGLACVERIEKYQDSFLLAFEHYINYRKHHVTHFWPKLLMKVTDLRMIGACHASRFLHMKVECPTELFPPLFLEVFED
human Thyroid hormone Receptor alpha (TRa), THRA (gene 7067), sequence (P10827 whole entry, looked up, the tested form may be a part): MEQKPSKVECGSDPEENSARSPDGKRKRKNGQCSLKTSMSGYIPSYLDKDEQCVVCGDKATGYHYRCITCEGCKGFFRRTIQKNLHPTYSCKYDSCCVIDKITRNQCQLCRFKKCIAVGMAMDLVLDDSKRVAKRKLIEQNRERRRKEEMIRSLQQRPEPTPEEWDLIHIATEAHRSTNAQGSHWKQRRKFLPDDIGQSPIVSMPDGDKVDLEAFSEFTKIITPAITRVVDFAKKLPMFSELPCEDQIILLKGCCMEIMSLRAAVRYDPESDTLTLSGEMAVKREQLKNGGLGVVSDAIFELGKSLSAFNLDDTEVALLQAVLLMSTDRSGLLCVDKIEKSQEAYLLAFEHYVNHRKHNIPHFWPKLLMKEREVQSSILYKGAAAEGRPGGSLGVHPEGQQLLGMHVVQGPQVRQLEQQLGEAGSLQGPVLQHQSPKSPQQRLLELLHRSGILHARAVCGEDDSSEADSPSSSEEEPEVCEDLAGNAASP
Peroxisome proliferator-activated receptor gamma (Homo sapiens), sequence (P37231 whole entry, looked up, the tested form may be a part): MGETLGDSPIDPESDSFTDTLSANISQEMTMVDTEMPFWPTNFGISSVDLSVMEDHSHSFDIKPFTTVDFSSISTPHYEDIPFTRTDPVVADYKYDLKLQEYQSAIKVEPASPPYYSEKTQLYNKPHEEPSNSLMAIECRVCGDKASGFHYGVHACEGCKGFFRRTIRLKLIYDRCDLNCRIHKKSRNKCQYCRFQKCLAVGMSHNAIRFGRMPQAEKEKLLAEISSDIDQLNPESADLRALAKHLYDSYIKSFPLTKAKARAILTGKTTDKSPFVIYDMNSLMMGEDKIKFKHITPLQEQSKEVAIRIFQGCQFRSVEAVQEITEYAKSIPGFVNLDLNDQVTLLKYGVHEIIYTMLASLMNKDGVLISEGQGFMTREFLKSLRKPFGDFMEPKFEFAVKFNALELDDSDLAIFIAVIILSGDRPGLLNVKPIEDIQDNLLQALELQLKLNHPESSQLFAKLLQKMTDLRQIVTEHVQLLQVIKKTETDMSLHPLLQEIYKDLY
chicken Estrogen Receptor (ERa), ESR1 (gene 396099), sequence (P06212 whole entry, looked up, the tested form may be a part): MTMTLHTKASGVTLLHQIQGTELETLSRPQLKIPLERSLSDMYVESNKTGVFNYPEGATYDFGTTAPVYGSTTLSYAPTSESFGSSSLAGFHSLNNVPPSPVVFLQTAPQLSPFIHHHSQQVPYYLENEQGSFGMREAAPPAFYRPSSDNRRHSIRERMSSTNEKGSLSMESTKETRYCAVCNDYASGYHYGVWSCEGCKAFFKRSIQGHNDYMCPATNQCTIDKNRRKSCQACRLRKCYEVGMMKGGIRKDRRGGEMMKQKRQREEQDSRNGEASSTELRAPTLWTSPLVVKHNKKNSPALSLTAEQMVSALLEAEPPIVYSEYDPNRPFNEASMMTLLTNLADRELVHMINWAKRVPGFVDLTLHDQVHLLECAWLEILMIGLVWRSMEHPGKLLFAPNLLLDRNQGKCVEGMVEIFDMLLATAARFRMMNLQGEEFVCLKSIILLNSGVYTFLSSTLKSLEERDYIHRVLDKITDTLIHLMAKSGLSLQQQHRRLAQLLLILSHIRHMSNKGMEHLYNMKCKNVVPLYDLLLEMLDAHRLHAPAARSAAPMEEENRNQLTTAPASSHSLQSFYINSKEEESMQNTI

SMILES: CCCCCCCCCCCCc1ccc(O)cc1
- AC50 [1]: 526 nM (active) and 135 nM (active)
- outcome [2]: inactive
- AC50 [3]: 377 nM (active) and 126 nM (active)
- outcome [4]: inactive
- AC50 [5]: 546 nM (active) and 167 nM (active)
- AC50 [6]: 610 nM (active) and 239 nM (active)
- outcome [7]: inactive
- outcome [8]: inactive
- outcome [9]: inactive
- outcome [10]: inactive
- outcome [11]: inactive
- outcome [12]: inactive
- outcome [13]: inactive
- outcome [14]: inactive

SMILES: Oc1ccc(-c2ccccc2)c(Cl)c1
- AC50 [1]: 5.68 µM (active) and 2.43 µM (active)
- AC50 [2]: 4.34 µM (active) and 9.01 µM (active)
- outcome [15]: inactive
- AC50 [3]: 9.03 µM (active) and 7 µM (active)
- AC50 [5]: 5.18 µM (active) and 4.36 µM (active)
- AC50 [6]: 5.62 µM (active) and 3.17 µM (active)
- AC50 [7]: 33.4 µM (active) and 28.7 µM (active)
- AC50 [8]: 33.4 µM (active)
- outcome [9]: inactive
- outcome [10]: inactive
- outcome [11]: inactive
- outcome [13]: inactive
- AC50 [16]: 85.4 µM (active)
- outcome [17]: inactive
- outcome [18]: inactive
- outcome [14]: inactive

SMILES: COc1ccc(-c2coc3cc(O)cc(O)c3c2=O)cc1
- AC50 [1]: 1.24 µM (active) and 200 nM (active)
- AC50 [2]: 260 nM (active) and 38 nM (active)
- AC50 [19]: 10 µM (active) and 6.25 µM (active)
- AC50 [3]: 2.28 µM (active) and 310 nM (active)
- outcome [20]: inactive
- AC50 [5]: 931 nM (active) and 276 nM (active)
- AC50 [6]: 501 nM (active) and 6.78 nM (active)
- outcome [7]: inactive
- outcome [8]: inactive
- outcome [9]: inactive
- outcome [10]: inactive
- outcome [11]: inactive
- outcome [12]: inactive
- outcome [13]: inactive
- outcome [16]: inactive
- outcome [17]: inactive
- outcome [18]: inactive
- outcome [14]: inactive

SMILES: C=C1C[C@H]2[C@@H]3C=C(C)C4=CC(=O)CC[C@]4(C)[C@H]3CC[C@]2(C)[C@@]1(OC(C)=O)C(C)=O
- outcome [2]: inactive
- outcome [15]: inactive
- outcome [3]: inactive
- outcome [7]: inactive
- outcome [8]: inactive
- outcome [9]: inactive
- outcome [10]: inactive
- outcome [11]: inactive
- outcome [16]: inactive
- outcome [17]: inactive
- outcome [18]: inactive
- outcome [14]: inactive

SMILES: CC(C)(C)NC(=O)[C@H]1CC[C@H]2[C@@H]3CC[C@H]4NC(=O)C=C[C@]4(C)[C@H]3CC[C@]12C
- outcome [1]: inactive
- AC50 [2]: 142 µM (active)
- AC50 [3]: 67.5 µM (active)
- AC50 [5]: 33.5 µM (active)
- AC50 [6]: 100 µM (active)
- outcome [8]: inactive
- AC50 [11]: 25.9 µM (active)
- outcome [12]: inactive
